From PubChem BioAssay (NCI) come the findings set out here.

Test systems include NCI-H23 lung; NCI-H226 lung; NCI-H322M lung; HOP-62 NSCLC; NCI-H460 lung; HOP-92 NSCLC; NCI-H522 lung; A549/ATCC NSCLC; 786-0 renal; COLO 205 colon.
Holding throughout (test): NCI-60 one-dose screen, 48 h (100 = growth as untreated, 0 = no growth, -100 = all killed)
What all share (conditions): 10 µM unless noted

Molecules are shown by their SMILES. About 83,000 compounds went through this panel and 20% of them were active in at least one assay; those are over-represented in the sample as a whole.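 Note: values are percent growth. 100 is the growth of untreated cells, values between 100 and 0 indicate rising inhibition; between -100 and 0 indicates cell death.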 Unmarked numbers belong to inactive results. Active and inactive are the calls of the source. How the source made its calls: active means growth percent below 10; inactive means the rest.

Consider `COc1ccc(/C=N/C2=C(C#N)C(c3ccc(N(C)C)cc3)c3ccc4ccccc4c3O2)cc1` (stereo not given), for which the growth is 79.2% in the assay with NCI-H23 lung; 44.6% in the assay with NCI-H226 lung; 89.1% in the assay with NCI-H322M lung; 57.4% in the assay with HOP-62 NSCLC; 40.7% with NCI-H460 lung; 65.4% in the assay with HOP-92 NSCLC. The growth was 26.1% in the assay on NCI-H522 lung, 64.9% in the assay on A549/ATCC NSCLC, 83.1% in the assay on 786-0 renal and 101% in the assay on COLO 205 colon.

Regarding `O=c1cc(/C(=C2/C=CC=N2)c2ccc[nH]2)c2cc(Cl)ccc2o1`, the growth with NCI-H23 lung is 62.3%; in the assay with NCI-H226 lung it was 35%; in the assay with NCI-H322M lung, 55.8%; in the assay with HOP-62 NSCLC it was 50.4%; in the assay with NCI-H460 lung it was 24.3%; in the assay with HOP-92 NSCLC it was 66.5%. Further, the growth is 56.1% in the assay with NCI-H522 lung, 55.2% in the assay with A549/ATCC NSCLC, 22.4% in the assay with 786-0 renal and 87.2% in the assay on COLO 205 colon.

As for `COc1ccc(NC2=C(Sc3nc(C)cc(C)n3)C(=O)N(Cc3ccccc3)C2=O)cc1Cl`, the growth with NCI-H23 lung was 84.5% [30 µM]; with NCI-H226 lung it was 79.9% [30 µM]; in the assay with NCI-H322M lung, 111% [30 µM]; with HOP-62 NSCLC, 96.3% [30 µM]; in the assay on NCI-H460 lung, 60.7% [30 µM]; in the assay on HOP-92 NSCLC, 26.9% [30 µM]. Besides, the growth with NCI-H522 lung is 85.7% [30 µM]; with A549/ATCC NSCLC, 74.3% [30 µM]; in the assay on 786-0 renal it was 80.4% [30 µM]; with COLO 205 colon, 110% [30 µM].

In the case of `CC/C=C\C/C=C\C[C@H]1C/C=C2/C(=O)C=C[C@@H]2C/C=C\CCC(=O)O1`, the growth is 12.1% in the assay on NCI-H23 lung; -36.1% (active) in the assay on NCI-H226 lung; 45.3% in the assay with NCI-H322M lung; -1.49% (active) in the assay on HOP-62 NSCLC; -4.43% (active) in the assay on NCI-H460 lung; -11.8% (active) in the assay with HOP-92 NSCLC. For the same compound, the growth with NCI-H522 lung is -69.9% (active); in the assay with A549/ATCC NSCLC, 2.89% (active); in the assay with 786-0 renal it was -43.7% (active); with COLO 205 colon it was -29.9% (active).

In the case of `CC1=C[C@H]2c3c(c(O)c(O)c4oc5ccccc5c(=O)c34)[C@H](c3cc(O)c(O)c4oc5ccccc5c(=O)c34)[C@H]2C(C)(C)C1`, the growth was -4.58% (active) in the assay on NCI-H23 lung; -14.4% (active) with NCI-H226 lung; 18.7% with NCI-H322M lung; -9.58% (active) in the assay on HOP-62 NSCLC; -37.6% (active) in the assay with NCI-H460 lung; -5.31% (active) with HOP-92 NSCLC. The growth in the assay with NCI-H522 lung was -18.3% (active); in the assay on A549/ATCC NSCLC, -11.8% (active); with 786-0 renal, -76.6% (active); with COLO 205 colon, 10.7%.

As to `COc1ccc2c(c1)C(=O)/C(=C/c1ccccn1)CC2`, the growth with NCI-H23 lung was 74.1%; with NCI-H226 lung, 95.8%; in the assay on NCI-H322M lung, 99.3%; with HOP-62 NSCLC it was 105%; in the assay on NCI-H460 lung, 97.8%; in the assay on HOP-92 NSCLC it was 84.1%. In addition, the growth is 16.5% in the assay with NCI-H522 lung, 95.2% in the assay on A549/ATCC NSCLC, 100% in the assay with 786-0 renal and 87.7% in the assay with COLO 205 colon.

As to `Nc1nc2ccc3[nH]ncc3c2c2c1CCCC2`, the growth in the assay on NCI-H23 lung is -19% (active); in the assay on NCI-H226 lung, 6.29% (active); in the assay on NCI-H322M lung, 2.32% (active); in the assay on HOP-62 NSCLC it was 2.81% (active); in the assay on NCI-H460 lung, 2.07% (active); in the assay with HOP-92 NSCLC, -12.6% (active). Moreover, the growth with NCI-H522 lung was -1.98% (active); with A549/ATCC NSCLC, 8.61% (active); in the assay with 786-0 renal it was 6.18% (active); in the assay with COLO 205 colon it was -19% (active).

For `O=C(Nc1ccccc1Cl)c1ccc(NC2=C(Cl)C(=O)N(C3CCCCC3)C2=O)cc1`, the growth in the assay on NCI-H23 lung is -24.1% [30 µM] (active); in the assay with NCI-H226 lung, 97.1% [30 µM]; with NCI-H322M lung, 16.2% [30 µM]; with HOP-62 NSCLC it was 88.4% [30 µM]; in the assay on NCI-H460 lung, 32.8% [30 µM]; in the assay with HOP-92 NSCLC, -16.8% [30 µM] (active). Moreover, the growth in the assay with NCI-H522 lung was 70.3% [30 µM]; in the assay on A549/ATCC NSCLC, 94% [30 µM]; in the assay on 786-0 renal, 69.9% [30 µM]; with COLO 205 colon it was 66.6% [30 µM].

For `O=C1NC(=S)N[C@H]1CC(=O)n1cnc2ccccc21`, the growth is 92.3% with NCI-H23 lung; 93.6% with NCI-H226 lung; 105% in the assay with NCI-H322M lung; 93% with HOP-62 NSCLC; 104% in the assay with NCI-H460 lung; 96.1% in the assay with HOP-92 NSCLC. Besides, the growth in the assay on NCI-H522 lung is 98.4%; in the assay on A549/ATCC NSCLC it was 105%; with 786-0 renal it was 102%; with COLO 205 colon, 111%.

As to `Cc1cn2c(/C=C3/C(=O)Nc4c3ccc3ccccc43)c(C(F)(F)F)nc2s1`, the growth in the assay with NCI-H23 lung was 39.5%; with NCI-H226 lung, 53.5%; in the assay with NCI-H322M lung, 43.2%; in the assay on HOP-62 NSCLC, 27.2%; with NCI-H460 lung it was 9.31% (active); in the assay with HOP-92 NSCLC it was 20.8%. The growth with NCI-H522 lung was 5.27% (active); in the assay with A549/ATCC NSCLC, 20.1%; with 786-0 renal, 24.8%; in the assay on COLO 205 colon it was -49.4% (active).

For the compound `C=C(C)[C@@H]1CC[C@]2(C(N)=O)CC[C@]3(C)[C@H](CC[C@@H]4[C@@]5(C)C/C(=C/c6ccco6)C(=O)C(C)(C)[C@@H]5CC[C@]43C)[C@@H]12`, the growth was 98% in the assay on NCI-H23 lung; 95.8% in the assay with NCI-H226 lung; 98.9% in the assay with NCI-H322M lung; 98.5% with HOP-62 NSCLC; 96% with NCI-H460 lung; 103% with HOP-92 NSCLC. The growth with NCI-H522 lung is 78.8%; in the assay with A549/ATCC NSCLC, 86.6%; with 786-0 renal, 95.3%; in the assay on COLO 205 colon it was 113%.

`COc1cc(C2CC(=O)c3ccccc3N2)cc(OC)c1OC` (stereo not given): the growth in the assay on NCI-H23 lung is 95.7%; in the assay on NCI-H226 lung, 82.6%; in the assay on NCI-H322M lung, 102%; in the assay with HOP-62 NSCLC it was 97.6%; with NCI-H460 lung it was 101%; in the assay with HOP-92 NSCLC it was 92.2%. In addition, the growth is 54% with NCI-H522 lung, 84.6% in the assay on A549/ATCC NSCLC, 102% in the assay on 786-0 renal and 113% in the assay on COLO 205 colon.

Turning to `O=C1NC(=S)NC(=O)C1CC(=O)n1c(-c2ccccc2)nc2ccccc21`, the growth in the assay on NCI-H23 lung was 97.2%; in the assay on NCI-H226 lung it was 86.1%; with NCI-H322M lung, 94%; in the assay with HOP-62 NSCLC it was 79.9%; in the assay on NCI-H460 lung it was 101%; in the assay on HOP-92 NSCLC, 108%. Besides, the growth is 96.9% with NCI-H522 lung, 97.7% in the assay with A549/ATCC NSCLC, 104% with 786-0 renal and 111% in the assay on COLO 205 colon.
